Experimental data reported in PubChem BioAssay (EPA / NIEHS).
Records with an inconclusive call do not appear. The source made the active and inactive calls. Rule for the calls, unless noted: active = hit-call score of the fitted dose curve at least 0.9, where 1 is the maximum; inconclusive = response in the unintended direction; inactive = score below 0.9.

Assays:
[1] = read-out: ABC Transporter (ABCB1), ABCB1 (gene 5243); assay: CLD_ABCB1_48hr: CellzDirect (CLD) Gene Expression Assay for ABC Transporter (ABCB1) at 48 hours (AID 2283695)
Procedure, shortened: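 ABCB1 mRNA was measured by quantitative nuclease protection assay (chemiluminescence) 48 h after dosing. Human hepatocyte cultures from two separate donors received fresh dosing solutions daily for two days, with 0.2% DMSO as vehicle. Positive-direction fit against DMSO.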

[2] = read-out: glucuronosyltransferase (UGT1A1), UGT1A1 (gene 54658); assay: CLD_UGT1A1_24hr: CellzDirect (CLD) Gene Expression Assay for glucuronosyltransferase (UGT1A1) at 24 hours (AID 2283696)
Procedure, shortened: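 UGT1A1 transcript induction was measured by quantitative nuclease protection assay (chemiluminescence) in human hepatocyte cultures 24 h after daily fresh dosing, with 0.2% DMSO as vehicle and baseline.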

[3] = read-out: Cytochrome P450 3A4 (Homo sapiens) (UniProt P08684); assay: CLD_CYP3A4_48hr: CellzDirect (CLD) Gene Expression Assay for xenobiotic metabolism (CYP3A4) at 48 hours (AID 2283698)
Procedure, shortened: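 CYP3A4 induction read by qNPA chemiluminescence after 48 h, with fresh dosing solutions on consecutive days, in cultured human hepatocytes (two donors). Vehicle 0.2% DMSO as baseline; microscopy-based cytotoxicity annotated yes/no alongside data.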

[4] = read-out: Cytochrome P450 2B6 (Homo sapiens) (UniProt P20813); assay: CLD_CYP2B6_48hr: CellzDirect (CLD) Gene Expression Assay for xenobiotic metabolism (CYP2B6) at 48 hours (AID 2283699);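 note: actives raise transcript level above DMSO so potency reflects induction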
Procedure, shortened: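 CYP2B6 transcript induction, read by quantitative nuclease protection (S1 digestion, chemiluminescent detection) 48 h after dosing, is fitted upward against 0.2% DMSO. Cultured human liver primary cells, two donor preparations, received fresh chemical daily over multiple concentrations.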

[5] = read-out: Cytochrome P450 2C19 (Homo sapiens) (UniProt P33261); assay: CLD_CYP2C19_48hr: CellzDirect (CLD) Gene Expression Assay for xenobiotic metabolism (CYP2C19) at 48 hours (AID 2283700);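 note: fitted upward so actives raise CYP2C19 mRNA above the 0.2% DMSO vehicle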
Procedure, shortened: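 CYP2C19 mRNA induction read by chemiluminescent quantitative nuclease protection assay after 48 h, with fresh compound added daily for two days to cultured human liver hepatocytes. Activity fitted upward against 0.2% DMSO vehicle.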

[6] = read-out: xenobiotic metabolism (CYP1A2), CYP1A2 (gene 1544); assay: CLD_CYP1A2_48hr: CellzDirect (CLD) Gene Expression Assay for xenobiotic metabolism (CYP1A2) at 48 hours (AID 2283703)
Procedure, shortened: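 Cytotoxicity was flagged yes/no from morphology, while CYP1A2 transcript induction was detected by qNPA chemiluminescence after a 48-hour exposure. Human primary hepatocyte cultures from separate donors received fresh dosing solutions daily over two days, with 0.2% DMSO as vehicle and baseline.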

[7] = read-out: Broad substrate specificity ATP-binding cassette transporter ABCG2 (Homo sapiens) (UniProt Q9UNQ0); assay: CLD_ABCG2_48hr: CellzDirect (CLD) Gene Expression Assay for ABC Transporter (ABCG2) at 48 hours (AID 2283704)
Procedure, shortened: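 ABCG2 transcript measured at 48 h by quantitative nuclease protection (chemiluminescent) and fitted for increase relative to 0.2% DMSO. Hepatocyte cultures from separate donors got fresh compound daily over two days; morphology annotated cytotoxicity.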

[8] = read-out: xenobiotic metabolism (CYP1A1), CYP1A1 (gene 1543); assay: CLD_CYP1A1_48hr: CellzDirect (CLD) Gene Expression Assay for xenobiotic metabolism (CYP1A1) at 48 hours (AID 2283705)
Procedure, shortened: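 CYP1A1 transcript measured by quantitative nuclease protection (chemiluminescent) 48 h after two daily treatments of human hepatocyte cultures, versus 0.2% DMSO. Morphology-based cytotoxicity flags accompany data; two donor preparations used.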

[9] = read-out: Glyceraldehyde-3-phosphate dehydrogenase (Homo sapiens) (UniProt P04406); assay: CLD_GAPDH_48hr: CellzDirect (CLD) Gene Expression Assay for Baseline Control (Glyceraldehyde 3-phosphate dehydrogenase) at 48 hours (AID 2283706);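 note: active means higher GAPDH mRNA than DMSO vehicle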
Procedure, shortened: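 GAPDH baseline-control readout: qNPA chemiluminescent mRNA quantitation in human liver primary cells 48 h after daily dosing on two consecutive days, vehicle 0.2% DMSO; gain of signal fitted against DMSO, cytotoxicity flagged by phase-contrast morphology.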

[10] = read-out: alkyl and aryl transferase (GSTA2), GSTA2 (gene 2939); assay: CLD_GSTA2_48hr: CellzDirect (CLD) Gene Expression Assay for alkyl and aryl transferase (GSTA2) at 48 hours (AID 2283708);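 note: active means mRNA induction above DMSO vehicle baseline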
Procedure, shortened: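 GSTA2 mRNA quantified by qNPA chemiluminescence in human primary hepatocyte lysates after 48 h of daily fresh chemical dosing. Increases fitted against 0.2% DMSO vehicle baseline; cytotoxicity from morphology annotated yes/no.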

[11] = read-out: glucuronosyltransferase (UGT1A1), UGT1A1 (gene 54658); assay: CLD_UGT1A1_48hr: CellzDirect (CLD) Gene Expression Assay for glucuronosyltransferase (UGT1A1) at 48 hours (AID 2283709);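 note: actives increase expression relative to DMSO so potency refers to induction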
Procedure, shortened: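 Quantitative nuclease protection assay (chemiluminescent) for UGT1A1 mRNA at 48 h in human hepatocyte cultures from two donors, redosed daily with fresh solutions. Induction fitted relative to 0.2% DMSO; phase-contrast morphology annotated cytotoxicity.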

[12] = read-out: sulfotransferase (SULT2A), SULT2A1 (gene 6822); assay: CLD_SULT2A_48hr: CellzDirect (CLD) Gene Expression Assay for sulfotransferase (SULT2A) at 48 hours (AID 2283710);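 note: hits raise SULT2A1 transcript above the 0.2% DMSO vehicle baseline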
Procedure, shortened: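 SULT2A1 transcript measured by qNPA chemiluminescence in human primary hepatocyte cultures after 48 h, with fresh dosing solutions on two consecutive days; gain-of-signal fitting against 0.2% DMSO vehicle; cytotoxicity annotated from phase-contrast morphology.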

[13] = STM_H9_OrnithineISnorm_perc: Stemina devTOX quickPredict H9 human embryonic stem cell (hESC)-based Assay for Ornithine (ORN) Metabolite Biomarker, Normalized (AID 2283712; active = hit-call score of the fitted dose curve at least 0.9, where 1 is the maximum; inactive = score below 0.9;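 note: ornithine released into spent medium during last day measured by mass spectrometry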)
Procedure, shortened: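 Metabolite endpoint from spent media of pluripotent H9 cells treated 72 h with daily re-feeding; ornithine measured by UPLC-HRMS against its 13C spike-in and referenced to the median 0.1% DMSO vehicle response.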

[14] = STM_H9_CystineISnorm_perc: Stemina devTOX quickPredict H9 human embryonic stem cell (hESC)-based Assay for Cystine (CYSS) Metabolite Biomarker, Normalized (AID 2283713; active = hit-call score of the fitted dose curve at least 0.9, where 1 is the maximum; inactive = score below 0.9)
Procedure, shortened: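 Normalized cystine level in conditioned medium from the final 24h of a 72h treatment of pluripotent H9 cells (daily media and compound renewal). Quantified by UPLC-HRMS with C13-labeled internal standard; scaled to median of 0.1% DMSO vehicle wells.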

[15] = STM_H9_OrnCyssISnorm_ratio: Stemina devTOX quickPredict H9 human embryonic stem cell (hESC)-based Assay for Ornithine (ORN):Cystine (CYSS) Ratio (AID 2283714)
Procedure, shortened: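 UPLC-HRMS of spent media: ORN/CYSS ratio of internal-standard-normalized percentages, DMSO (0.1%) baseline. Pluripotent H9 hESCs, 72h exposure, daily re-dosing with fresh media; last 24h media collected.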

[16] = read-out: ABC Transporter (ABCB11), ABCB11 (gene 8647); assay: CLD_ABCB11_48hr: CellzDirect (CLD) Gene Expression Assay for ABC Transporter (ABCB11) at 48 hours (AID 2283697)
Procedure, shortened: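 Induction of ABCB11 mRNA relative to 0.2% DMSO, measured at 48 h by qNPA chemiluminescence. Cultured human hepatocytes (two donors) received fresh dosing solutions at several concentrations on two consecutive days.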

[17] = CLD_ACTIN_48hr: CellzDirect (CLD) Gene Expression Assay for Baseline Control (Actin) at 48 hours (AID 2283702)
Procedure, shortened: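 Background-control actin mRNA read by qNPA chemiluminescence at 48 h. Human hepatocyte cultures from two donors received fresh multi-concentration chemical doses daily for two days; 0.2% DMSO served as vehicle baseline.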

[18] = read-out: HMG-CoA synthase (HMGCS2), HMGCS2 (gene 3158); assay: CLD_HMGCS2_48hr: CellzDirect (CLD) Gene Expression Assay for HMG-CoA synthase (HMGCS2) at 48 hours (AID 2283711)
Procedure, shortened: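 mRNA induction read by qNPA chemiluminescence, 48 h after dosing. Cultured primary human liver cells (two donor preparations) received fresh compound daily over two days against 0.2% DMSO vehicle; morphology-based cytotoxicity noted alongside.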

Measured: AC50

Chain of Glyceraldehyde-3-phosphate dehydrogenase (Homo sapiens) (P04406 whole entry, looked up): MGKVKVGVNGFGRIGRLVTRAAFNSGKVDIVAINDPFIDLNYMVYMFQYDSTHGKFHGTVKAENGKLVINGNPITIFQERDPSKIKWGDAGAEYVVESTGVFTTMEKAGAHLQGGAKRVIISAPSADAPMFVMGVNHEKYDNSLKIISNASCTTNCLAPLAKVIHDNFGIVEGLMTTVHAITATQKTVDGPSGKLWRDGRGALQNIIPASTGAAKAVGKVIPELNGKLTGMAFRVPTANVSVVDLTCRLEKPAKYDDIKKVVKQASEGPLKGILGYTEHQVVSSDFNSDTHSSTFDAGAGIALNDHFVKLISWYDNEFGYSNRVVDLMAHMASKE
Chain of Cytochrome P450 3A4 (Homo sapiens) (P08684 whole entry, looked up): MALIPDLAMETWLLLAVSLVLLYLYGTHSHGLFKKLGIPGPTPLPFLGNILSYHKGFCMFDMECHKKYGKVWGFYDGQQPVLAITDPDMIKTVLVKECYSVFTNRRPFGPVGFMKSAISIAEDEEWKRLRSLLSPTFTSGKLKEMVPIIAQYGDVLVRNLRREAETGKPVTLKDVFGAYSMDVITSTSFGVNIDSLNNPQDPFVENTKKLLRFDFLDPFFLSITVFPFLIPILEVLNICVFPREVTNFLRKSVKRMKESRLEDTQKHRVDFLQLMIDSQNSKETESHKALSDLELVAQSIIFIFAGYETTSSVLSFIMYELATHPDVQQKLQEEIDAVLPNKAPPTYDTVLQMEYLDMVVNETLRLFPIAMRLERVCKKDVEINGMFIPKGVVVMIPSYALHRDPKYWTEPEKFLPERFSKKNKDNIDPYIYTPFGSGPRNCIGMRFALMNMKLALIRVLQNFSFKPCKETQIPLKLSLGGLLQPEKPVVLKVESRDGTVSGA
Chain of Broad substrate specificity ATP-binding cassette transporter ABCG2 (Homo sapiens) (Q9UNQ0 whole entry, looked up): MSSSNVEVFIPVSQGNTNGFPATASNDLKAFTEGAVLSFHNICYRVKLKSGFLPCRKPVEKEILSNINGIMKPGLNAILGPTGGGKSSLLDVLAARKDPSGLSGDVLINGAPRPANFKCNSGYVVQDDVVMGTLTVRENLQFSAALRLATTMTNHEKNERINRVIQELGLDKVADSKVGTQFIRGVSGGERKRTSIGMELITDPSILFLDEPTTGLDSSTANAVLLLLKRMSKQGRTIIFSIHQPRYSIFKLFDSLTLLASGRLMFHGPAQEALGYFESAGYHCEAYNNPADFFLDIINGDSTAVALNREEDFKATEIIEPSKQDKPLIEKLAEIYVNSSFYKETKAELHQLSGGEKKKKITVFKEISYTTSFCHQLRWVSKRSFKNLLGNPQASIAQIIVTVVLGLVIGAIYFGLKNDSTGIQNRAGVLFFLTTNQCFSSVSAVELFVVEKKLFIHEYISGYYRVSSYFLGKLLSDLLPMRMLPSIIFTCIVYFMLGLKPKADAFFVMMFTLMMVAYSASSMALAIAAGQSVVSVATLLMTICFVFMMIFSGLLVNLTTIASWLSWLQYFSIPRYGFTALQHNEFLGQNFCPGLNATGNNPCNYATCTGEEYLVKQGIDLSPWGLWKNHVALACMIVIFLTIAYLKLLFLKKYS
Chain of Cytochrome P450 2C19 (Homo sapiens) (P33261 whole entry, looked up): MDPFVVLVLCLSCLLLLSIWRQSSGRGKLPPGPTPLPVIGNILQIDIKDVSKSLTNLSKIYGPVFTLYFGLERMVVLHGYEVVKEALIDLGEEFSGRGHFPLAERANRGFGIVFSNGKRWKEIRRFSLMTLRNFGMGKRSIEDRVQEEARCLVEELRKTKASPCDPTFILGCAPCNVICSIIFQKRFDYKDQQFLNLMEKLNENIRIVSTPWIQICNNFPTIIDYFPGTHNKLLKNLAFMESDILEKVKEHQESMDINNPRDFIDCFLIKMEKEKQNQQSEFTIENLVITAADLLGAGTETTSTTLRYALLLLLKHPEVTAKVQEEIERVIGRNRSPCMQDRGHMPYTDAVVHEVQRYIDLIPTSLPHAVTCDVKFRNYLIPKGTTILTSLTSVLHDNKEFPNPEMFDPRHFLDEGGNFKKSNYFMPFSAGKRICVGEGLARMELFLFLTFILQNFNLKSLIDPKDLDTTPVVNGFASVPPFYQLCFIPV

Cc1ccccc1CO[C@@H]1C[C@@]2(C(C)C)CC[C@]1(C)O2
inactive: [1] | [5] | [7] | [8] | [9] | [10] | [12]
active: [2] 5.18 µM | [3] 10.4 µM | [4] 4.16 µM | [6] 11.5 µM | [11] 7.69 µM

C=CC(N)=O
inactive: [13] | [14]

Oc1ccc(C(c2ccc(O)cc2)(C(F)(F)F)C(F)(F)F)cc1
inactive: [13] | [14]

CCCCCCCCOC(=O)c1ccccc1C(=O)OCCCCCCCC
inactive: [13] | [14] | [15]

CCCCCCOC(=O)c1ccccc1C(=O)OCCCCCC
active: [15] 3.69 µM
inactive: [13] | [14]

CO/C=C(/C(=O)OC)c1ccccc1COc1cccc(C(F)(F)F)n1
inactive: [14] | [15]
active: [13] 99.2 nM

Cc1cc(O)ccc1Cl
inactive: [13] | [14] | [15]

CN(C)c1nc(=O)n(C2CCCCC2)c(=O)n1C
inactive: [2] | [16] | [3] | [17] | [6] | [9] | [11] | [12] | [18]

CCCCCCCCCC[N+](C)(C)CCCCCCCCCC
active: [13] 1820 nM | [14] 2.44 µM | [15] 1.94 µM

CC1=C2C[C@H]3[C@@H](CC=C4C[C@@H](O)CC[C@@]43C)[C@@H]2CC[C@]12O[C@@H]1C[C@H](C)CN[C@H]1[C@H]2C
inactive: [13] | [14] | [15]

Nn1cnnc1
active: [13] 37 nM
inactive: [14] | [15]

CCNc1nc(NC(C)C)nc(SC)n1
active: [3] 5.88 µM | [4] 1.9 µM | [8] 9.24 µM | [10] 8.73 µM | [14] 34.3 µM | [15] 33.3 µM
inactive: [1] | [2] | [17] | [6] | [7] | [9] | [11] | [12] | [13]
